Screening data from PubChem.
Shown are actives, neighbours in structure and some others; about 2.9% of the full set was active somewhere.
NSD2 HMT inh: NSD2 (human) methyltransferase inhibition; O96028; NSD2 peptide methylation, AlphaScreen, 120 min; inhibition, % at 12.5 µM; 0.54% of 310,000 active; AID 743445; in the data active = inhibition above about 50%
Wnt act: activates Wnt/beta-catenin signaling in a reporter cell assay; 1.2% of 300,000 active; activator, plate reader; AID 743398; activation, % at 9.35 µM; in the data active = activation above about 30%, passing the limit was not always enough;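 note: 0% = neutral control wells and 100% = positive control wells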
PfHsp90 yeast 2: inhibits growth of yeast expressing Plasmodium falciparum Hsp90. S. cerevisiae expressing PfHsp90, BacTiter-Glo ATP, 48 h; yeast lacking PDR1 and PDR3 efflux regulators. inhibition, % at 9.4 µM. 0.32% of 310,000 active. AID 504621;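 active = every replicate shows inhibition above about 80%, whatever the replicate mean, limit read from the data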;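 note: 0% = DMSO neutral controls and 100% = 20 µM radicicol positive controls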
N-glyco inh: N-linked glycosylation inhibition; D54 ERlucT glycosylation luciferase reporter, 24 h; percent of 100 nM tunicamycin response; reporter increase, % at 12.5 µM; 0.23% of 360,000 active;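 active = mean luciferase reporter signal, scaled so untreated is 0 and the glycosylation-blocking control 100, at or above a set limit in every replicate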;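 note: luciferase carries N-glycosylation sites so blocking glycosylation raises the light; 0% = median of neutral control wells and 100% = median of 100 nM tunicamycin wells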
MITF act: increases MITF-driven TRPM1 promoter luciferase signal | SK-MEL-5 TRPM1-promoter luciferase, 24 h; % of positive control, neutral wells = 0 | activation, % at 12.5 µM | 0.75% of 300,000 active | AID 588334;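 active = mean activation of at least 80% with every replicate also reaching 80%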;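 note: 0% = neutral control wells and 100% = parthenolide positive control wells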
MITF TRPM1 inh: reduces MITF-dependent TRPM1 promoter luciferase signal; SK-MEL-5 TRPM1 promoter luciferase, 24 h; inhibition, % at 12.5 µM; 0.83% of 330,000 active; AID 488899;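 active = mean inhibition across replicates of 60% or more, whatever share of single replicates reaches that level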
* marks the source's active call; other numbers are inactive results; ? = inconclusive; . = no result given.

SMILES | NSD2 HMT inh | Wnt act | PfHsp90 yeast 2 | N-glyco inh | MITF act | MITF TRPM1 inh
CN(Cc1ccccc1)C1=CC(=[N+]2CCCC2)CC(C)(C)C1 | . | -6 | 23 | 0 | -75 | 77*
CC(=O)Nc1cccc(OCc2ccc(S(=O)(=O)Cc3ccccc3)cc2)c1 | 15 | 12 | -3 | -2 | 11 | -6
Cc1ccnc2nc(C(=O)Nc3cc(Cl)ccc3N3CCOCC3)nn12 | -6 | . | 25 | 41* | 1 | -1
Cc1ccc(OCCC(=O)O)cc1 | -1 | 2 | -9 | 0 | 1 | -1
CC(C)(C)NC(=O)NC(=O)COc1ccccc1C#N | 3 | 40* | -12 | -13 | 121* | -108
COc1cccc(NC(=O)CN(C)C(C)C(=O)NC(C)c2ccc(Cl)cc2Cl)c1 (stereo unspecified) | -1 | 3 | 0 | -2 | 6 | -2
COc1cccc(-c2nc(COc3ccc(Cl)cc3Cl)no2)c1 | -2 | 2 | 2 | 1 | . | -3
Brc1ccc(-c2nn3c(-c4ccccc4)nnc3s2)cc1 | 0 | . | . | . | . | .
CCCNC(=O)c1noc2c1CCc1cc(OC)ccc1-2 | -1 | 0 | -7 | -9 | 63 | -68
COCC(=O)N[C@H]1CC[C@@H](CC(=O)OC)O[C@@H]1CO | . | -1 | . | . | . | .
N/C(=N\OC(=O)c1ccc(Br)cc1)c1cccc([N+](=O)[O-])c1 | 0 | 4 | -11 | 3 | 48 | -46
O=C(COc1cc(O)c2c(=O)cc(-c3ccccc3)oc2c1)c1ccccc1 | 3 | . | 8 | 2 | 25 | -21
O=C(Nc1cccc(NC(=O)c2ccc(Cl)cc2)n1)c1ccc(Cl)cc1 | -1 | -2 | 1 | 2 | 5 | -7
Cc1ccccc1CNC(=O)C1CCCN(c2ncccn2)C1 (stereo unspecified) | -4 | . | . | . | . | .
COc1ccc(C(=O)C=Cc2ccc(OCc3ccccc3)c(OC)c2)cc1OC | 0 | 2 | . | 51* | . | .
C[C@]12Cc3ccccc3C1CC1=N[C@@H](c3ccc(C(F)(F)F)cc3)O[C@@]13C[C@@H]2C(=O)N3C1CCN(Cc2ccccc2)CC1 (stereo partly specified) | . | -15 | . | . | . | .
Cn1cc(CCOCc2ccc(Br)cc2)c2ccccc21 | . | 0 | . | . | . | .
C[C@H](c1ccccc1)N1C[C@@H](COCc2ccccc2)Oc2cccc(Oc3ccc(C(C)(C)C)cc3)c2S1(=O)=O | . | -5 | . | . | . | .
COC(=O)c1[nH]c2ccc(C)cc2c1NC(=O)CCN1CCN(C2CCCCC2)CC1 | 3 | . | . | . | . | .
COc1ccc(C(CCNC(C)c2ccccc2)c2ccc(F)cc2)cc1 (stereo unspecified) | -1 | . | 6 | -14 | -70 | 70*
Cn1cccc1C(=O)N/N=C/c1c(Cl)cccc1Cl | -2 | 28 | 0 | -2 | 92* | -98
COCCCNC(=O)Cc1ccc(S(=O)(=O)N2CCOCC2)s1 | -1 | 55* | -25 | 0 | -2 | 2
Cc1ccc(NC(=O)c2ccc3c(=O)n4c(nc3c2)CCC4)cc1F | 1 | 53* | -17 | 0 | 71 | -71
CCOC(=O)c1sc(NC(=O)CCCCCN2C(=O)c3cccc4cccc(c34)C2=O)nc1C | 5 | 0 | 11 | 4 | -67 | 67*
COc1ccc(NC(=O)C2C(c3ccc4c(c3)OCO4)=Nc3ccccc3N2C(=O)c2cccc(C(F)(F)F)c2)cc1 (stereo unspecified) | . | 9 | . | . | . | .
SMILES | NSD2 HMT inh | Wnt act | PfHsp90 yeast 2 | N-glyco inh | MITF act | MITF TRPM1 inh
O=C(CCn1cccn1)N1CCCC(N2CCN(c3cccc(C(F)(F)F)c3)CC2)C1 (stereo unspecified) | 14 | 32* | -3 | 0 | -13 | 15
CCOC(=O)C1=C(N)N2C(=O)C(C)SC2=C(C(=O)OCC)C1c1ccccc1 (stereo unspecified) | -1 | -2 | -12 | 1 | 11 | -12
COc1ccc(NC(=O)Nc2ccc(C)cc2OC(F)F)cc1OC | 0 | . | . | 2 | . | -3
Cc1nc(SCc2nc3ccccc3[nH]2)c2oc3cc([N+](=O)[O-])ccc3c2n1 | . | -1 | 3 | -3 | -23 | 26
COc1ccc(-c2noc(CN(C(=O)c3ccc4c(c3)OCO4)C(C)C)n2)cc1OC | -6 | -2 | -9 | 1 | 2 | 1
O=c1cc(-c2ccc(O)cc2)oc2ccccc12 | . | 3 | 8 | 6 | . | .
CC(C)(C)c1csc(N/N=C/c2ccc(O)cc2)n1 | 3 | 11 | -15 | 2 | 97* | -90
CCCN=Cc1sc2ccc(OCC)cc2c1O | 5 | 27 | -60 | 0 | 101* | -102
COc1cc(/C=C/C(=O)c2ccc(Cl)s2)cc(OC)c1O | 12 | . | -129 | ? | -24 | 28
Nn1c(SCC(=O)Nc2nccs2)nnc1-c1cc(-c2ccccc2)n[nH]1 | -2 | . | . | . | . | .
CCOc1ccc(NC(=O)c2ccccc2OCC(=O)c2ccccc2)cc1 | 0 | . | 3 | -5 | . | -74
COc1ccc(-c2cc(-c3nnc(SCC(=O)Nc4ccc(-c5nc6ccc(C)cc6s5)cc4)n3N)[nH]n2)cc1 | -4 | . | . | . | . | .
O=C(CNC(=O)c1ccc(Br)o1)Nc1cccc(-c2cnc3ccccc3n2)c1 | -2 | . | -6 | 26* | -36 | 37
Cc1cc(C(=O)CSc2ncccn2)c(C)n1-c1cccc(F)c1 | 1 | 82* | -3 | -8 | 34 | -32
Cc1ccc(COc2ccc3c(c2)OCO3)cc1 | 4 | 33* | 3 | -9 | 60 | -66
N=C1C(c2nc3ccccc3s2)=C(O)CN1Cc1ccco1 | 3 | . | 1 | 0 | 88* | -85
CCCCNC(=O)C(CC)(ONc1ccccc1C(F)(F)F)c1ccccc1OC (stereo unspecified) | . | 0 | 1 | -5 | -7 | 10
CC(=O)C1=C(C)OC(N)=C(C#N)C1c1cc([N+](=O)[O-])ccc1Cl (stereo unspecified) | -3 | 0 | 3 | 29* | -22 | 23
CCOC(=O)N1CCN(C(=O)c2cccc(N3C(=O)NC4CC3(C)Oc3ccc(Cl)cc34)c2)CC1 (stereo unspecified) | 0 | 1 | -6 | 29* | -19 | 20
CCCCN1CCc2c([nH]c3ccc(C)cc23)C1=O | 1 | 37* | -21 | -6 | 67 | -72
CC1=NC(=O)C(N=Nc2cccc(C(=O)O)c2)N1c1ccccc1 (stereo unspecified) | 6 | 2 | -3 | -6 | -78 | 81*
